# Reference: PubChem BioAssay (NCATS)
# Unmarked numbers belong to inactive results. Records with an inconclusive call do not appear. Where a call stands in place of a potency, no number is given. The source made the active and inactive calls. Unless noted, calls follow the shape of the dose curve; as a rule, active = well fitted curve in the direction sought with a large enough effect; inconclusive = small, poorly fitted or top-dose-only effect, or another doubt; inactive = no such curve, though single readings can be large; an effect the other way counts as inactive or inconclusive.
# How the values were obtained:
# [1] = tested on: SKOV3; assay: Primary qHTS to identify gynecologic anti-cancer compounds using libraries of approved drugs and bioactive compounds (AID 1345084); conditions: Gynecologic cancer cell panel viability, ATPlite luminescence, 48 h; series mostly up to 57.5 µM; also: nearly all actives have a fitted effect of over 55% in size; also: potency is read from the fitted curve at half-maximal effect
# Summary of the method: (§1)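 ATP-based viability (ATPlite), 1,000 cells/well, 16 h pre-incubation, 48 h compound at 37 C, 5% CO2, 15 min RT before read.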
# [2] = tested on: Tov-21-G; assay: as above; conditions: Gynecologic cancer cell panel viability, ATPlite luminescence, 48 h; series mostly up to 57.5 µM
# Summary of the method: as §1
# [3] = tested on: Tov112D; assay: as above; conditions: Gynecologic cancer cell panel viability, ATPlite luminescence, 48 h; series mostly up to 57.5 µM
# Summary of the method: as §1
# [4] = qHTS assay to identify inhibitors of the type 1 interferon - major histocompatibility complex class I in skeletal muscle: Counter screen cell viability and HiBit confirmation (AID 1347412); conditions: iHSKM muscle cells + IFN-b, HiBiT or CellTiter-Glo, 24 h, Viability; for activity change, negative = inhibition: at 45.9 µM (top of the series); also: potency is read from the fitted curve at half-maximal effect; as to all read-outs here: nearly all actives have a fitted effect of over 60% in size
# Summary of the method: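 Myoblasts (C25cl48, HLA-B HiBiT) seeded in medium without dexamethasone, IFN-b 4 ng/ml added except unstimulated columns; 1 hr later compounds pinned (12-pt 1:3, top 46 uM final). Incubated 24 hrs, lysed 10 min, luminescence measured.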
# [5] = molecular target: Nuclear receptor subfamily 1 group I member 2 (Rattus norvegicus) (UniProt Q9R1A7); assay: qHTS assay for small molecule activators of the rat pregnane X receptor (rPXR) signaling pathway (AID 651751; call rule not given here); conditions: rPXR reporter cells, luciferase (One-Glo), 24 h
# [6] = qHTS assay for small molecule activators of the human pregnane X receptor (PXR) signaling pathway (AID 720659; call rule not given here)
# Sequence of Nuclear receptor subfamily 1 group I member 2 (Rattus norvegicus) (Q9R1A7 whole entry, looked up): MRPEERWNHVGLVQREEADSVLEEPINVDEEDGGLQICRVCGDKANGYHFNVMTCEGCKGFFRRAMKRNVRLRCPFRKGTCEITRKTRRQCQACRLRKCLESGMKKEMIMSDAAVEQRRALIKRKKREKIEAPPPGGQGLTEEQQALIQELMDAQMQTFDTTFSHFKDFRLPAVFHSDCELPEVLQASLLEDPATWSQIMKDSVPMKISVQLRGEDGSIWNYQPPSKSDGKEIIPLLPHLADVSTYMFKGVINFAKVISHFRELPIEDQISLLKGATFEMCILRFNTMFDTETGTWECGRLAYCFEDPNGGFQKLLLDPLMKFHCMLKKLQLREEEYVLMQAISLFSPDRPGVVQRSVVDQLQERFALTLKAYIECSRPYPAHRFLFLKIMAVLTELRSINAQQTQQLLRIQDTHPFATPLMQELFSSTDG
structure (smiles),measurement,setting,value
N[C@H]1C[C@H]1c1ccc(-c2cccc(O)c2)cc1,Potency,[1],inactive
same,Potency,[2],inactive
same,Potency,[3],inactive
COC(=O)C1=CO[C@@H](O[C@@H]2O[C@H](CO[C@@H]3O[C@H](COC(=O)/C=C/c4ccc(O)cc4)[C@@H](O)[C@H](O)[C@H]3O)[C@@H](O)[C@H](O)[C@H]2O)[C@@H]2C(CO)=CC[C@H]12,Potency,[1],inactive
same,Potency,[2],inactive
same,Potency,[3],inactive
CC(C)(O)C1CCC2(C)C3C(O)C4C(C13)C42CO (stereo unspecified),Potency,[1],inactive
same,Potency,[2],inactive
same,Potency,[3],inactive
CC1CCC2C(C(=O)O)=CC3C(O)C(C)(C)CC123 (stereo unspecified),Potency,[1],inactive
same,Potency,[2],inactive
same,Potency,[3],inactive
COc1cc([C@H]2OC[C@]3(OC(C)=O)[C@@H](c4ccc(O[C@@H]5O[C@H](CO)[C@@H](O)[C@H](O)[C@H]5O)c(OC)c4)OC[C@H]23)ccc1O,Potency,[1],inactive
same,Potency,[2],inactive
same,Potency,[3],inactive
O=C(OCC12OC1C=CC(OC(=O)c1ccccc1)C2O)c1ccccc1 (stereo unspecified),Potency,[1],inactive
same,Potency,[2],inactive
same,Potency,[3],inactive
CC1CCC2C(C)(C)C(O)CCC2(C)C12Cc1c(O)cc3c(c1O2)CN=C3N (stereo unspecified),Potency,[1],inactive
same,Potency,[2],inactive
same,Potency,[3],inactive
C[C@@H]1CC[C@]2(C(=O)O[C@@H]3O[C@H](CO)[C@@H](O)[C@H](O)[C@H]3O)CC[C@]3(C)C(=CCC4[C@@]5(C)C[C@@H](O)[C@H](O)C(C)(C)C5CC[C@]43C)C2[C@]1(C)O (stereo partly specified),Potency,[1],inactive
same,Potency,[2],inactive
same,Potency,[3],inactive
C=C1CC/C=C(/CO)C(=O)C[C@@H]2[C@@H]1CC2(C)C,Potency,[1],inactive
same,Potency,[2],inactive
same,Potency,[3],inactive
Cc1c(N2C(=O)c3ccc(C(=O)O)cc3C2=O)c(=O)n(-c2ccccc2)n1C,Potency,[1],inactive
same,Potency,[2],inactive
same,Potency,[3],inactive
O=C(NC[C@H](O)CN1CCc2ccccc2C1)c1cc(NC2COC2)ncn1,Potency,[1],inactive
same,Potency,[2],inactive
same,Potency,[3],inactive
CC(C)C1=CCC(C)(O)C(OC2OC(CO)C(O)C(O)C2O)C1 (stereo unspecified),Potency,[1],inactive
same,Potency,[2],inactive
same,Potency,[3],inactive
CC(=O)OC1C(O)CC(O[C@@H]2O[C@H](CO)[C@@H](O)[C@H](O)[C@H]2O)C2CCC3C(=O)OC(c4ccoc4)CC3(C)C21 (stereo partly specified),Potency,[1],inactive
same,Potency,[2],inactive
same,Potency,[3],inactive
CC1(C)CCC(C)(C)c2cc([C@@H](O)C(=O)Nc3ccc(C(=O)O)cc3F)ccc21,Potency,[1],inactive
same,Potency,[2],inactive
same,Potency,[3],inactive
CN1C(=O)N[C@@H](Cc2c[nH]c3c(Cl)cccc23)C1=O,Potency,[1],inactive
same,Potency,[2],inactive
same,Potency,[3],inactive
C=C1C[C@]23C[C@H]1CC[C@H]2[C@]1(C)CCC[C@@]2(CO)C(=O)O[C@H]([C@H]21)[C@@H]3O,Potency,[1],inactive
same,Potency,[2],inactive
same,Potency,[3],inactive
CC1(C)CC[C@]2(C(=O)O)CC[C@]3(C)C(=CCC4[C@@]5(C)CC[C@H](O[C@@H]6O[C@H](C(=O)O)[C@@H](O)[C@H](O)[C@H]6O)C(C)(CO)C5CC[C@]43C)C2C1 (stereo partly specified),Potency,[1],inactive
same,Potency,[2],inactive
same,Potency,[3],inactive
O=C1C[C@@H](c2ccc(O)cc2)Oc2cc(O)ccc21,Potency,[1],inactive
same,Potency,[2],inactive
same,Potency,[3],inactive
Cc1nnc(C(C)C)n1C1CC2CCC(C1)N2CCC(NC(=O)C1CCC(F)(F)CC1)c1ccccc1 (stereo unspecified),Potency,[1],inactive
same,Potency,[2],inactive
same,Potency,[3],inactive
C[C@@H](OC(=O)/C=C/c1ccc(O)cc1)C1=C[C@]2(C=C[C@@H]3C(C(=O)O)=CO[C@@H](O[C@@H]4O[C@H](CO[C@@H]5O[C@H](CO)[C@@H](O)[C@H](O)[C@H]5O)[C@@H](O)[C@H](O)[C@H]4O)[C@@H]32)OC1=O,Potency,[1],inactive
same,Potency,[2],inactive
same,Potency,[3],inactive
CC(C)CC(=O)O[C@@H]1OC=C(CO[C@@H]2O[C@H](CO[C@@H]3O[C@H](CO)[C@@H](O)[C@H](O)[C@H]3O)[C@@H](O)[C@H](O)[C@H]2O)[C@H]2C[C@H](O)[C@@H](CO)[C@@H]12,Potency,[1],inactive
same,Potency,[2],inactive
same,Potency,[3],inactive
CC1=CC2(O)/C=C/C(C)(O)CC(O)/C=C/C(=O)OC23C(=O)NC(CC(C)C)C3C1C (stereo unspecified),Potency,[1],inactive
same,Potency,[2],inactive
same,Potency,[3],inactive
C/C1=C\C[C@H](O[C@@H]2O[C@H](CO)[C@@H](O)[C@H](O)[C@H]2O)/C(C)=C/[C@H]2OC(=O)[C@H](C)[C@@H]2CC1,Potency,[1],inactive
same,Potency,[2],inactive
same,Potency,[3],inactive
COc1cc2c(Nc3ccc(Cl)c(Cl)c3F)ncnc2cc1OCC1C[C@@H]2CN(C)C[C@@H]2C1 (stereo partly specified),Potency,[4],17.6 µM (active)
NS(=O)(=O)OC[C@@H]1C[C@@H](n2ccc3c(N[C@H]4CCc5ccccc54)ncnc32)C[C@@H]1O,"activity change, negative = inhibition",[4],-12.3%
CC(=O)c1cnc2ccc(-c3cc(Cl)c(O)c(Cl)c3)nc2c1NC1CCC(CN(C)C)CC1 (stereo unspecified),"activity change, negative = inhibition",[4],-15.7%
CC1=C2[C@@H]([C@H](C)CC[C@H]2/C=C(\C)C(=O)O)[C@H](O)C1,max response,[5],-1.26%
same,outcome,[6],inactive
C[C@@H]1O[C@@H](OC[C@H]2O[C@@H](OCC3CCC4CC3C4(C)C)[C@H](O)[C@@H](O)[C@@H]2O)[C@H](O)[C@H](O)[C@H]1O (stereo partly specified),Potency,[2],inactive
same,Potency,[3],inactive
CCc1c(CC(N)=O)c2cc(OCCCP(=O)(O)O)ccc2n1Cc1ccccc1,Potency,[2],inactive
same,Potency,[3],inactive
C=C1CCC2C(C)(C)C(O)CCC2(C)C1CCC(C)CCOC(=O)CCC(=O)O (stereo unspecified),Potency,[2],inactive
same,Potency,[3],inactive
Nc1nc(CC(=O)Nc2ccc(CCNCC(O)c3ccccc3)cc2)cs1 (stereo unspecified),Potency,[2],inactive
same,Potency,[3],inactive
CC/C=C/CC1=C(CCCCCCCC(=O)O)CCC1=O,Potency,[2],inactive
same,Potency,[3],inactive
COc1cc(C)c(C(=O)O[C@H]2[C@@H](O)[C@H](n3ccc(=O)[nH]c3=O)O[C@@H]2CO)c(OC)c1,Potency,[2],inactive
same,Potency,[3],inactive
CC[C@@H](c1ccc(F)c(F)c1)n1c(C(=O)OC)c(-c2ccno2)[nH]c1=S,Potency,[2],inactive
same,Potency,[3],inactive
CCC(C)C(=O)O[C@@H]1[C@@H](O)[C@@H](O[C@H]2O[C@H](CO)[C@@H](O)[C@H](O)[C@H]2O)O[C@H](CO)[C@H]1O (stereo partly specified),Potency,[2],inactive
same,Potency,[3],inactive
O=C(/C=C/c1c(C(=O)O)[nH]c2cc(Cl)cc(Cl)c12)Nc1ccccc1,Potency,[2],inactive
same,Potency,[3],inactive
COC(=O)C1=CO[C@@H](O[C@@H]2O[C@H](CO)[C@@H](O)[C@H](O)[C@H]2O)[C@@H]2[C@@H](C(=O)OC)[C@@H](O)C(O)[C@H]12 (stereo partly specified),Potency,[2],inactive
same,Potency,[3],inactive
O=C(c1ccc(NS(=O)(=O)c2cccc3cccnc23)cc1)N1CCN(CC2CC2)CC1,Potency,[2],inactive
same,Potency,[3],inactive
CN(NC(=O)CC(=O)NN(C)C(=S)c1ccccc1)C(=S)c1ccccc1,Potency,[2],1.12 µM (active)
same,Potency,[3],inactive
COc1ccc2cc(OCC3(C(=O)O)CN(C(=O)c4ccc(F)cc4)C3)ccc2c1,Potency,[2],inactive
same,Potency,[3],inactive
COC(=O)C1=COC(O[C@@H]2O[C@H](CO)[C@@H](O)[C@H](O)[C@H]2O)/C(=C\COC(=O)c2ccc(OC3OC(CO)C(O)C(O)C3O)c(OC)c2)C1CC(=O)OCCc1ccc(O)cc1 (stereo partly specified),"activity change, negative = cytotoxicity",[2],2.92% [at 11.6 µM]
same,"activity change, negative = cytotoxicity",[3],6.58% [at 11.6 µM]
Cc1coc2c1CC1OC1(C)CCC1OC1(C)C2 (stereo unspecified),Potency,[2],inactive
same,Potency,[3],inactive
CC(C)C(=O)O[C@@H]1[C@@H](O)[C@@H](O[C@H]2O[C@H](CO)[C@@H](O)[C@H](O)[C@H]2O)O[C@H](CO)[C@H]1O,Potency,[2],inactive
same,Potency,[3],inactive
COC(=O)[C@@H]1C2CC3c4[nH]c5ccccc5c4CCN3CC2CC[C@@H]1O (stereo partly specified),Potency,[2],inactive
same,Potency,[3],inactive
COc1cc(/C=C/CO)ccc1O[C@@H]1O[C@H](CO)[C@@H](O)[C@H](O)[C@H]1O,Potency,[2],inactive
same,Potency,[3],inactive
CCCCN(CCCC)C(=O)CN1C[C@H](c2ccc3c(c2)OCO3)[C@@H](C(=O)O)[C@@H]1c1ccc(OC)cc1,Potency,[2],inactive
same,Potency,[3],inactive
COc1cc(C(C)=O)ccc1O[C@@H]1O[C@H](CO[C@@H]2O[C@@H](C)[C@H](O)[C@@H](O)[C@H]2O)[C@@H](O)[C@H](O)[C@H]1O,Potency,[2],inactive
same,Potency,[3],inactive
CCN[C@@H]1C[C@H](N)[C@@H](O[C@H]2OC(CN)=CC[C@H]2N)[C@H](O)[C@H]1O[C@H]1OC[C@](C)(O)[C@H](NC)[C@H]1O,Potency,[2],inactive
same,Potency,[3],inactive
COc1cc(/C=C/C(=O)O[C@H]2[C@H](O)[C@@H](CO)O[C@@]2(CO)O[C@H]2O[C@H](COC(=O)c3ccc(O)cc3)[C@@H](O)[C@H](O)[C@H]2O)cc(OC)c1OC,Potency,[2],inactive
same,Potency,[3],inactive
CCOC(=O)[C@H]1O[C@@H]1C(=O)N[C@@H](CC(C)C)C(=O)NCCC(C)C,Potency,[2],inactive
same,Potency,[3],inactive
NCc1ccc(OCCCc2sc(-c3ccc4c(c3)/C(=N/Nc3nc5ccccc5s3)CCC4)nc2C(=O)O)cc1,Potency,[2],inactive
same,Potency,[3],inactive
Cc1nn(C)c2c1C(c1ccc(C(F)(F)F)cc1)C(C#N)=C(N)O2 (stereo unspecified),Potency,[2],inactive
same,Potency,[3],inactive
COc1ccc(C(=O)O[C@H]2CC(C)=CC[C@@]3(C)[C@@H](OC(C)=O)C[C@@](O)(C(C)C)[C@H]23)cc1,Potency,[2],inactive
same,Potency,[3],inactive
O=C(c1ccc(F)cc1)C1CCN(CCn2c(=O)nc3n(c2=O)CCCC3)CC1,Potency,[2],inactive
same,Potency,[3],inactive
O=C(O)Cc1nn(Cc2nc3cc(C(F)(F)F)ccc3s2)c(=O)c2nccnc12,Potency,[2],inactive
same,Potency,[3],inactive
CCCCS(=O)(=O)Nc1ncnc(OCCOc2ncc(Br)cn2)c1-c1ccc(Br)cc1,Potency,[2],inactive
same,Potency,[3],inactive
C=C1CC[C@@H]2[C@](C)(CC[C@H](O)[C@@]2(C)CCC=C(C)C)[C@@H]1Cc1c[nH]c2ccccc12,Potency,[2],inactive
same,Potency,[3],inactive
C[C@@H]1O[C@@H](O[C@H]2[C@H](OC(=O)[C@]34CCC(C)(C)C[C@H]3C3=CCC5[C@@]6(C)C[C@H](O)[C@H](O[C@@H]7O[C@H](CO)[C@@H](O[C@@H]8O[C@H](CO)[C@@H](O)[C@H](O)[C@H]8O)[C@H](O)[C@H]7O)[C@@](C)(CO)C6[C@H](O)C[C@@]5(C)[C@]3(C)C[C@H]4O)OC[C@H](O)[C@@H]2O)[C@H](O)[C@H](O)[C@H]1O[C@@H]1OC[C@@H](O)[C@H](O[C@@H]2OC[C@](O)(CO)[C@H]2O)[C@H]1O (stereo partly specified),"activity change, negative = cytotoxicity",[2],2.26% [at 6.55 µM]
same,"activity change, negative = cytotoxicity",[3],2.65% [at 6.55 µM]
